# Publication PMC5540273 (PLoS ONE, 2017)
# Tests used:
# Conditions in all cases: concentration: 1 μM,replicates: in singlicate; n = 1
# STK36 = test system: STK36
# STK39 = test system: STK39
# SYK = test system: SYK
# SgK110 = test system: SgK110
# TAK1 = test system: T1, TAK1
# T1 construct: gene MAP3K7
# TAOK1 = test system: TAOK1
# TAOK2 = test system: TAOK2
# TAOK3 = test system: TAOK3
# TBK1 = test system: TBK1
# TEC = test system: TEC
# 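Also: KINOMEscan kinase panel screen.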
Structure (SMILES),%Inh (STK36) [%],%Inh (STK39) [%],%Inh (SYK) [%],%Inh (SgK110) [%],%Inh (TAK1) [%],%Inh (TAOK1) [%],%Inh (TAOK2) [%],%Inh (TAOK3) [%],%Inh (TBK1) [%],%Inh (TEC) [%]
C[C@@H](Oc1cc(-n2cnc3cc(-c4cnn(C)c4)ccc32)sc1C(N)=O)c1ccccc1Cl [GSK580432],0,10,92.3,0,0,0,0,0,0,0
Cn1ccc2ncnc(Oc3ccc(NC(=O)Nc4cccc(C(F)(F)F)c4)c(Cl)c3)c21,0,0,1,0,31,0,23,0,15,0
O=C(Nc1ccc(Oc2ccc3nc(NC(=O)C4CC4)cn3n2)c(F)c1)c1cccn(-c2ccccc2)c1=O,1,0,30,0,0,0,0,0,54,44
CCn1c(-c2nonc2N)nc2cncc(CNC3CCNCC3)c21.Cl [SB-747651],0,24,21,2,0,0,1,0,7,2
CC(=O)Nc1nc2cnc(Nc3cc(NC(=O)c4cccc(CC(C)(C)C#N)c4)ccc3C)nc2s1,8,22,0,0,41,0,0,0,12,7
Cc1ccc2c(-c3ccnc(Nc4ccc(C(F)(F)F)cc4)n3)cnn2n1 [GW819776],9,6,42,20,2,1,23,0,48,9
CN1CCN(CCNc2nc3cc(Oc4ccc(NC(=O)Nc5cc(C(F)(F)F)ccc5F)cc4)ccc3[nH]2)CC1.Cl.Cl [GW768504],13,0,16,57,0,0,38,0,28,0
CSc1nccc(-c2c(-c3ccc(F)cc3)ncn2CCCN2CCOCC2)n1.Cl [SB-217146],0,0,5,3,3,0,45,6,33,2
CN(c1ccccc1CNc1nc(Nc2ccc3c(c2)CC(=O)N3)ncc1C(F)(F)F)S(C)(=O)=O,8,0,86,0,76,92.7,6,86,48,0
CC(=O)Nc1ccc(-c2cc3ncnc(SCC(=O)O)c3s2)cc1,1,0,1,0,17,0,0,0,15,0
CNC(=O)c1ccccc1Nc1nc(Nc2cccc(CS(C)(=O)=O)c2)ncc1C.O=CO [GSK1520489],65,15,70,100,96,72,15,52,44,99.9
COc1cccc(CNC(=O)NC2CCN(c3ccnc(Nc4cc(OC)c(OC)c(OC)c4)n3)C2)c1 (stereo not shown) [GSK1379765],0,10,9,0,0,0,0,0,36,13
Cl.Cl.NC[C@H](CC1CCCCC1)NC(=O)c1ccc(-c2ccnc3[nH]ccc23)s1 [GSK1581428],0,7,20,95.3,64,87,0,14,29,0
COc1cc2nccc(Nc3ccc(Oc4ccccc4)cc3)c2cc1OC.Cl [GI261656],0,1,0,0,0,0,0,0,13,92.8
Cn1ccc2ncnc(Oc3ccc(NC(=O)Nc4cnn(C(C)(C)C)c4)c(Cl)c3)c21,7,0,0,38,85,0,15,0,10,0
NC(=O)c1ccc(-c2cc3ncnc(SCC(=O)O)c3s2)cc1,0,0,0,0,0,0,0,0,8,0
Cn1ccc2ncnc(Oc3ccc(NC(=O)Nc4cccc(C(F)(F)F)c4)c(F)c3)c21,0,3,43,0,31,0,38,0,51,5
CCCC(=O)Nc1n[nH]c2ncccc12 [SB-601436],4,0,8,0,0,2,3,0,0,0
Cl.c1ccc(Oc2ccc(Nc3ccnc4cc(-c5ccc(CN6CCNCC6)o5)ccc34)cc2)nc1 [GW567142],0,1,0,0,3,0,0,0,25,26
N#Cc1cccc(C(=O)NC2CCN(c3ccnc(Nc4ccc(F)cc4)n3)C2)c1 (stereo not shown) [GSK1379708],0,0,27,5,0,0,0,0,0,0
COc1cccc(OC)c1C(=O)Nc1cccc(-c2nn3ccccc3c2-c2ccnc(Nc3cccc(F)c3)n2)c1 [GSK361065],92,11,3,16,16,62,15,60,61,26
Cc1cccc(-c2nc(Nc3ccncc3)c3sccc3n2)n1 [GW869641],24,0,20,15,44,45,7,38,31,0
Cn1ccc2ncnc(Oc3ccc(NC(=O)Nc4cc(C(C)(C)C)on4)c(Cl)c3)c21,0,23,0,27,81,0,0,0,28,9

Structure (SMILES),%Inh (STK36) [%],%Inh (STK39) [%],%Inh (SYK) [%],%Inh (SgK110) [%],%Inh (TAK1) [%],%Inh (TAOK1) [%],%Inh (TAOK2) [%],%Inh (TAOK3) [%],%Inh (TBK1) [%],%Inh (TEC) [%]
C[C@@H]1CNc2c(sc3ccc4nc(-c5ccc(O)cc5)ccc4c23)C(=O)N1,5,6,0,0,44,86,0,0,8,5
COc1cc2ncn(-c3cc(OCC4CCCCC4)c(C(N)=O)s3)c2cc1OC [GSK204559],0,7,35,0,96.5,0,0,0,26,13
CCN1CCN(CCCC(=O)Nc2n[nH]c3nc(-c4ccc(O)cc4)c(Br)cc23)CC1 [SB-731579],0,0,0,0,11,53,65,66,0,0
O=C(Nc1ccccc1)c1cccc(Oc2ccc3nccn3n2)c1,5,3,14,6,11,5,0,0,0,0
COC(=O)Nc1nc2cc(Oc3ccc(NC(=O)Nc4cc(C(F)(F)F)ccc4Cl)cc3)ccc2[nH]1.Cl [GW697465],0,13,24,0,62,0,0,0,0,15
Cc1cccc2c(-c3ccncc3)c(-c3ccc(F)cc3)nn12.Cl [GW461487],24,12,25,0,0,1,0,5,16,0
C[C@@H](Oc1cc(-n2cnc3ccc(-c4ccncc4)cc32)sc1C(N)=O)c1ccccc1Cl [GSK483724],0,7,12,0,39,0,0,0,17,11
COC(=O)c1cccc(NC(=O)NC2CCN(c3ccnc(Nc4cc(OC)c(OC)c(OC)c4)n3)C2)c1 (stereo not shown) [GSK1379767],0,5,34,0,12,0,0,0,32,0
O=c1[nH]cc(-c2ccc(O)cc2)c2sc(-c3ccncc3)cc12 [GSK1033723],26,6,26,0,11,14,0,0,19,0
CC(=O)c1c(-c2ccncc2)[nH]c(-c2ccncc2)c1C [GW493036],10,20,24,0,19,63,0,0,0,0
O=C1NCCc2[nH]c(-c3ccncc3)cc21,6,23,11,0,23,96.9,16,41,20,0
Cn1ccc2ncnc(Oc3ccc(NC(=O)Nc4ccnc(C(F)(F)F)c4)c(Cl)c3)c21,0,0,0,47,2,0,0,0,0,0
Cc1nnc(-c2ccc3occ(-c4ccc(S(C)=O)cc4)c3n2)o1 (stereo not shown),0,0,0,3,0,0,0,0,30,0
O=C(NOCC1CC1)c1cc(Br)c(F)c(F)c1Nc1ccc(I)cc1Cl,0,0,13,0,0,0,27,0,5,0
Cn1cc(-c2cccc3c(N)c(C(N)=O)nnc23)cn1,6,29,11,0,21,25,29,12,31,0
Cc1ccn2nc(-c3ccc(F)cc3)c(-c3ccncc3)c2c1.Cl [GW457859],24,4,18,0,64,0,0,0,14,0
CN1CCN(CCCNc2nccc(-c3c(-c4ccc(F)cc4)nn4cc(C(N)=O)ccc34)n2)CC1 [GW622475],98.9,23,11,7,29,13,0,10,0,8
Cc1ccc(Nc2ccnc(Nc3ccc4c(c3)CS(=O)(=O)C4)n2)cc1O.Cl [GW579362],92.2,17,93.2,0,99.5,81,30,47,90,83
O=C(Nc1n[nH]c2cc(-c3ccco3)ccc12)C1CC1 [SB-737447],0,5,19,0,11,65,5,12,25,2
Cc1ccc(CC(=O)N2CCc3cc(-c4cn(C)c5ncnc(N)c45)ccc32)cc1 [GSK2634758],3,1,33,0,17,0,0,0,4,0
Cn1ccc2ncnc(Oc3ccc(NC(=O)Nc4cncc(C(F)(F)F)c4)c(Cl)c3)c21,0,0,0,9,11,0,0,0,0,0
CC(C)c1nc(-c2cccc(NS(=O)(=O)c3ccccc3)c2)c(-c2ccnc(Nc3ccc4c(c3)CN(C)CC4)n2)s1 [GSK1649598],100,85,0,0,51,97.2,98.5,97.8,40,94.2
CC(C)S(=O)(=O)N1CCN(Cc2ccc3c(c2)nc(NC(=O)c2ccsc2)n3C[C@H](O)c2ccccc2)CC1 [GW635815],0,10,78,0,79,0,0,0,50,0

Structure (SMILES),%Inh (STK36) [%],%Inh (STK39) [%],%Inh (SYK) [%],%Inh (SgK110) [%],%Inh (TAK1) [%],%Inh (TAOK1) [%],%Inh (TAOK2) [%],%Inh (TAOK3) [%],%Inh (TBK1) [%],%Inh (TEC) [%]
COc1cc2c(Nc3ccc(NC(=O)c4ccccc4)cc3)ncnc2cc1OCCCN1CCOCC1 [GSK301329],0,0,7,0,0,0,0,0,0,0
CCn1c(-c2nonc2N)nc2cncc(Br)c21 [SB-738004],0,21,8,0,68,46,1,1,16,0
CN(c1cccc(CNc2nc(Nc3ccc4c(c3)CC(=O)N4)ncc2C(F)(F)F)c1)S(C)(=O)=O,20,0,37,0,43,0,16,0,70,0
COc1cccc(C2=C(Nc3cccc(Cl)c3)C(=O)NC2=O)c1 [SB-341556],0,8,3,0,3,21,0,23,2,0
C[C@@H]1CNc2c(sc3ccc4nc(-c5ccncc5)ccc4c23)C(=O)N1,6,0,11,0,62,75,0,0,9,0
Nc1nccc(-c2ccc3c(N)n[nH]c3c2)n1 [GSK1034945],0,1,0,0,8,62,0,0,20,13
CC(C(=O)NC1CCN(c2ccnc(Nc3ccc(F)cc3)n2)C1)c1ccc(Cl)cc1 (stereo not shown) [GSK1379713],0,0,30,13,0,0,0,0,0,0
Cc1ccc(C(=O)Nc2ccc(Oc3ccc4nc(NC(=O)C5CC5)cn4c3)c(F)c2)c(=O)n1-c1ccccc1,3,25,59,0,0,0,0,0,44,55
FC(F)(F)c1cc(Br)cc(Nc2nccc(-c3cnn4ncccc34)n2)c1 [GW810578],19,0,21,0,62,58,0,4,17,0
CCNCC(Cc1ccccc1)NC(=O)c1cc(Br)c(-c2ccnc3[nH]ccc23)s1.Cl.Cl (stereo not shown) [GSK1383280],0,0,0,79,19,54,0,15,26,0
C[C@@H]1CCN(C(=O)N2CCCC2)C[C@@H]1N(C)c1ncnc2[nH]ccc12,7,0,21,73,43,0,0,0,64,0
CN(c1ccc2c(c1)nc(NCc1ccc(F)cc1)n2C)c1ccnc(Nc2ccc(CS(C)(=O)=O)cc2)n1.Cl [GW813244],7,0,73,8,19,0,61,3,54,25
O=C(NCC1CC1)c1ccc(-c2cc(C(=O)NC3CC3)ccc2F)cc1 [GW810445],0,15,17,51,4,0,0,0,26,2
COC(=O)c1cccc(NC(=O)NC2CCN(c3ccnc(NCc4ccc(F)cc4)n3)CC2)c1 [GSK1379860],0,0,25,0,0,0,0,0,0,15
Cl.Nc1n[nH]c2cc(-c3ccccn3)ccc12 [GSK2189892],0,0,7,0,2,0,0,0,6,0
COc1ccc(Nc2nccc(N3CCC(NC(=O)c4cccc(C#N)c4)C3)n2)cc1 (stereo not shown) [GSK1379730],0,0,19,0,0,0,0,0,0,0
COc1cc(Nc2nccc(N3CCC(NC(=O)c4cccc(C#N)c4)C3)n2)cc(OC)c1OC (stereo not shown) [GSK1379751],0,0,0,0,0,0,0,0,10,0
NC(=O)Nc1sc(-c2ccc(F)cc2)cc1C(N)=O [GW789449],0,0,32,0,75,61,41,3,41,1
CS(=O)(=O)c1cccc(CNc2nc(Nc3ccc4c(c3)[C@@H]3C[C@@H]4CNC3=O)ncc2C(F)(F)F)c1,10,9,93.8,0,92.2,51,24,36,98.6,0
O=C(Nc1cccc(C(F)(F)F)c1)c1cccc(Oc2ccc3nccn3n2)c1,0,2,14,26,4,4,9,0,12,7
CS(=O)(=O)Nc1ccc(-c2ccnc3[nH]ccc23)cc1 [GSK993273],0,24,52,0,33,27,0,0,10,16
